From PubChem BioAssay (NCATS)
Results filed as inconclusive are left out. The source made the active and inactive calls. Unless noted, the call rests on the fitted dose curve; in most records, active means well fitted curve in the direction sought with a large enough effect; inconclusive means small, poorly fitted or top-dose-only effect, or another doubt; inactive means no such curve, though single readings can be large; an effect the other way counts as inactive or inconclusive.

How the values were obtained:
[1] = molecular target: Cytochrome P450 1A2 (Homo sapiens) (UniProt P05177); assay: p450-cyp1a2 (AID 410; calls by dose curve; further: potency means the concentration at half of the fitted maximal effect)
How it was run: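 Read-out is luminescence from luciferin produced by CYP1A2 demethylation of Luciferin-ME (100uM, at Km). Detection reagent stopped the 60 min NADPH-dependent reaction; signals were normalized to 57 uM furafylline.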

[2] = molecular target: Glucocorticoid receptor (Homo sapiens) (UniProt P04150); assay: GR-GFP Redistribution (AID 450;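 active means compounds whose dose series gives a full or clear partial fitted curve of increased nuclear translocation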; further: potency means the concentration at half of the fitted maximal effect)
[3] = molecular target: Glucocorticoid receptor (Homo sapiens) (UniProt P04150); assay: GR-EFC Redistribution (AID 451; calls by dose curve; further: potency means the concentration at half of the fitted maximal effect); conditions: CHO-K1 GR-EFC translocation, beta-gal luminescence, 2 h
How it was run: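 Translocation of GR-ED fusion to nuclear EA restores b-gal, read by luminescence after 1 h room-temperature detection. Engineered CHO-K1 biosensor cells, 1,000/well, exposed 2 h at 37 C to titrations up to 46 uM final.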

[4] = molecular target: 3',5'-cyclic-AMP phosphodiesterase 4B (Homo sapiens) (UniProt Q07343); assay: qHTS Assay for Inhibitors of PDE-IV (AID 607; active means well fitted activation curve with a large enough effect in the main read-out, with a control signal flat, not every such curve was filed as active; further: % of control where 0% means no effect)
How it was run: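 Live HEK293 cells with a modified cyclic nucleotide-gated (CNG) channel report intracellular cAMP via membrane-potential dye fluorescence (ex 535/em 590 nm). Endogenous PDE-IV was targeted. Compounds were tested at up to 22.9 uM final; RO 20-1724 100 uM served as control.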

[5] = molecular target: DNA dC->dU-editing enzyme APOBEC-3G (Homo sapiens) (UniProt Q9HC16); assay: qHTS for inhibitors of Vif-A3G interactions: Validation (AID 588379); further: 0% is about no effect
How it was run: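 Yellow fluorescence (Ex 488, Em 500-530) of Vif-coexpressing HeLa A3G-eYFP cells, scanned by Acumen cytometer, reports blocked A3G degradation. Cells plated at 700/well overnight at 37 deg C before compound addition, then a further overnight compound incubation at 37 deg C.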

[6] = molecular target: Androgen receptor (Homo sapiens) (UniProt P10275); assay: qHTS assay for small molecule agonists of androgen receptor signaling (AID 588515; active means well fitted curve in the direction sought with a large enough effect in the signal ratio, with a control signal flat; the % refers to the signal ratio; further: on the % scale 0 is the no-effect control and ±100 the full control effect); conditions: AR-UAS-bla HEK293, beta-lactamase ratio, agonist 16 h; stronger effect = higher value
How it was run: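 Stimulation of an AR-responsive β-lactamase reporter in GripTite HEK293 cells was measured after 16 h compound exposure at 37 °C, via CCF4 fluorescence after 2 h RT. EC50 from Hill fits, normalized to R1881 at 30 nM.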

[7] = molecular target: Androgen receptor (Homo sapiens) (UniProt P10275); assay: qHTS assay for small molecule antagonists of androgen receptor signaling (AID 588516; active means well fitted curve in the direction sought with a large enough effect in the signal ratio, with a control signal flat, not every such curve was filed as active; the % refers to the signal ratio; further: on the % scale 0 is the no-effect control and ±100 the full control effect)
How it was run: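 Compounds tested in titration against 10 nM R1881 in AR-responsive bla reporter HEK 293 cells; CCF4 fluorescence (460/530 nm) after 16 h exposure gave IC50 and efficacy.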

[8] = molecular target: Bile acid receptor (Homo sapiens) (UniProt Q96RI1); assay: qHTS assay for small molecule antagonists of farnesoid X receptor signaling (AID 588526; calls by dose curve; further: on the % scale 0 is the no-effect control and ±100 the full control effect)
How it was run: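 Beta-lactamase reporter antagonist mode: HEK293T FXR-UAS-bla cells, titrated compound, CDCA stimulation, 16 h 37 C, CCF4 dye 2 h RT. Data normalized to CDCA 50 uM and DMSO; Hill-fit IC50.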

[9] = molecular target: Glucocorticoid receptor (Homo sapiens) (UniProt P04150); assay: qHTS assay for small molecule agonists of glucocorticoid receptor signaling (AID 588532; active means well fitted curve in the direction sought with a large enough effect in the signal ratio, with a control signal flat; the % refers to the signal ratio;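 further: 100% = dexamethasone at 0.1 µM and 0% = DMSO only wells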); conditions: HeLa MMTV-bla, beta-lactamase ratio, agonist, 18 h; stronger effect = higher value; percent of dexamethasone control, DMSO zero
How it was run: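 Quantitative HTS using CellSensor MMTV-bla HeLa cells in charcoal/dextran-treated serum; compounds tested up to 92 uM. After 18 h at 37 C, CCF4 dye reported reporter induction.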

[10] = molecular target: Peroxisome proliferator-activated receptor gamma (Homo sapiens) (UniProt P37231); assay: qHTS assay for small molecule antagonists of peroxisome proliferator-activated receptor gamma signaling (AID 588537; active means well fitted inhibition curve with a large enough effect in the signal ratio, with a control signal flat, not every such curve was filed as active; the % refers to the signal ratio;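 further: reporter cells co-stimulated with 50 nM rosiglitazone agonist during compound treatment; % of control where 0% means no effect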)
How it was run: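 Cell-based beta-lactamase assay; GW9662 served as the antagonist control. Stimulation used rosiglitazone, final 50 nM, 16 h, 37 C.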

[11] = molecular target: Vitamin D3 receptor (Homo sapiens) (UniProt P11473); assay: qHTS assay for small molecule agonists of vitamin D receptor signaling (AID 588543; calls by dose curve;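 further: 0% = DMSO basal and 100% = reference agonist control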)
How it was run: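 Measured: β-lactamase reporter activity (CCF4, 405 nm excitation, 460/530 nm emission) in HEK293T VDR-UAS-bla cells after 16 h compound exposure at 37 °C. Normalization against 50 nM 1α,25-dihydroxyvitamin D3 and DMSO; Hill-fit EC50.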

[12] = molecular target: Thyroid hormone receptor beta (Homo sapiens) (UniProt P10828); assay: qHTS assay for small molecule agonists of thyroid hormone receptor beta signaling (AID 588545; calls by dose curve)
How it was run: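 Cells (2500/well) were seeded, incubated 4 hrs at 37 C, dosed with a compound series, incubated 18 hrs, loaded with CCF4 dye for 2 hrs at RT, then read for fluorescence. Data were scaled between DMSO (0%) and 10 nM T3 (100%).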

[13] = qHTS assay for small molecule antagonists of retinoid X receptor alpha signaling (AID 588546); conditions: HEK293T RXRa-UAS-bla, beta-lactamase ratio, antagonist mode; measured here: W530 green channel, cytotoxicity proxy;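 further: cells stimulated with 9-cis-retinoic acid as agonist; on the % scale 0 is the no-effect control and ±100 the full control effect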
How it was run: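 Beta-lactamase reporter inhibition, read as CCF4 fluorescence ratio (ex 405, em 460/530 nm) after 2 h at RT. HEK293T UAS-bla cells, 2500/well, were stimulated with 9-cis-RA at 500 or 100 nM final alongside test compound for 18 h at 37 C.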

[14] = molecular target: Thyroid hormone receptor beta (Homo sapiens) (UniProt P10828); assay: qHTS assay for small molecule antagonists of thyroid hormone receptor beta signaling (AID 588547; active means well fitted inhibition curve with a large enough effect in the signal ratio, with a control signal flat, not every such curve was filed as active; the % refers to the signal ratio); conditions: TR-UAS-bla HEK293, beta-lactamase ratio, antagonist mode, 18 h
How it was run: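 Inhibition of T3-driven (0.4nM final) beta-lactamase reporter activity was measured over 0.59 nM to 92 uM compound after 18 h at 37 C. The cells were GripTite HEK293 TR-UAS-bla in charcoal/dextran-stripped serum, with CCF4 ratio read-out and IC50 from Hill fits.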

[15] = qHTS assay for small molecule agonists of the antioxidant response element (ARE) signaling pathway (AID 651741; active means well fitted activation curve with a large enough effect in the signal ratio; the % refers to the signal ratio; further: potency means the concentration at half of the fitted maximal effect)
How it was run: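 Agonist activity is measured as ARE-driven beta-lactamase expression in a stable HepG2 reporter line, using 16 h compound treatment at 37 C and a FRET substrate fluorescence readout after 2 h.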

[16] = qHTS assay for small molecule activators of the nuclear factor-kappa B (NF-kB) signaling pathway (AID 651749; active means well fitted activation curve with a large enough effect in the signal ratio; the % refers to the signal ratio; further: series mostly up to about 77 µM; % of control where 0% means no effect); conditions: NF-kB-bla ME-180 cells, beta-lactamase FRET ratio, 16 h; stronger effect = higher value
How it was run: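 FRET-based beta-lactamase detection in ME-180 cells reports NF-kB response-element-driven transcription following overnight (16 hr) compound treatment.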

[17] = qHTS assay for environmental chemicals that activate the Aryl hydrocarbon Receptor (AhR) signaling pathway (AID 651777); conditions: 1A2-DRE human hepatoma cells, luciferase, 24 h; activation: stronger effect = higher value; further: % of control where 0% means no effect; nearly all actives have a fitted effect of over 15% in size
How it was run: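 Human hepatoma 1A2-DRE cells stably carrying a DRE/CYP1A2 promoter–luciferase reporter, 1,200 cells/well, exposed to compound 24 hr at 37 C. Luciferase read by One-Glo luminescence after 30 min at room temperature; increased signal marks AhR activation.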

[18] = molecular target: Peroxisome proliferator-activated receptor alpha (Homo sapiens) (UniProt Q07869); assay: qHTS assay for small molecule agonists of the peroxisome proliferator-activated receptor alpha (PPARalpha) signaling pathway (AID 651778); conditions: PathHunter PPARalpha complementation, chemiluminescence, 6 h; max response: stronger effect = higher value; further: % of control where 0% means no effect
How it was run: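 Chemiluminescence from complemented enzyme reported PPARalpha activation in cells after 6 hr of compound treatment at 37 C. The detection reagent was incubated for 60 min at room temperature, and compounds were scored as agonists.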

[19] = qHTS assay for cell viability of HEK293 cells (AID 743288); conditions: ATP luminescence (CellTiter-Glo), 18 h; max response: stronger effect = lower value; further: on the % scale 0 is the no-effect control and ±100 the full control effect; nearly all actives have a fitted effect of over 50% in size
How it was run: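 HEK293, 18 h, 37 C, ATP luminescence. Cells at 2,000/well were allowed at least 5 h to settle before dosing; CellTiter-Glo developed 30 min at RT.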

[20] = molecular target: Nuclear receptor subfamily 1 group I member 2 (Rattus norvegicus) (UniProt Q9R1A7); assay: qHTS assay for small molecule activators of the rat pregnane X receptor (rPXR) signaling pathway (AID 651751; call rule not given here; further: 0% is about no effect); conditions: rPXR reporter cells, luciferase (One-Glo), 24 h
[21] = qHTS assay for small molecule activators of the human pregnane X receptor (PXR) signaling pathway (AID 720659; call rule not given here; further: 0% is about no effect)
[22] = molecular target: Mitogen-activated protein kinase 10 (Mus musculus) (UniProt Q61831); assay: JNK3 AlphaScreen Assay (AID 530; active means well fitted curve in either direction with a large enough effect, not every such curve was filed as active)
How it was run: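 Kinase buffer: 20 mM Tris-HCl pH 7.6, 10 mM MgCl2, 1 mM DTT, 0.1 mM Na3VO4, 0.01% Tween-20; ATP 10 uM. Substrate biotin-GST-cJun(1-79), enzyme from activated HepG2 lysates. Detection by Ser73 phospho-antibody AlphaScreen.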

[23] = molecular target: Cytochrome P450 2C9 (Homo sapiens) (UniProt P11712); assay: qHTS Assay for Inhibitors and Substrates of Cytochrome P450 2C9 (AID 883); further: nearly all actives have a fitted effect of over 60% in size; further: potency means the concentration at half of the fitted maximal effect
How it was run: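 Inhibition of CYP2C9 is scored as loss of luminescence, with 57uM sulphaphenazole defining 100% inhibition. Substrate Luciferin-H is used at 100uM, equal to its KM; enzyme at 10nM in 25mM KPO4, 60 min at 37C with NADPH regeneration.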

[24] = molecular target: Cytochrome P450 2D6 (Homo sapiens) (UniProt P10635); assay: qHTS Assay for Inhibitors and Substrates of Cytochrome P450 2D6 (AID 891); further: nearly all actives have a fitted effect of over 60% in size; further: potency means the concentration at half of the fitted maximal effect
How it was run: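 Luminescent read-out of luciferin formed by 5 nM human CYP2D6 demethylating 30 uM Luciferin-ME EGE (Km level) over 60 min at room temperature after NADPH regeneration addition. Data normalized to full inhibition by 1.43 uM quinidine.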

[25] = molecular target: Cytochrome P450 2C19 (Homo sapiens) (UniProt P33261); assay: qHTS Assay for Inhibitors and Substrates of Cytochrome P450 2C19 (AID 899); further: nearly all actives have a fitted effect of over 60% in size; further: potency means the concentration at half of the fitted maximal effect
How it was run: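 5nM enzyme + 10uM Luciferin-H EGE (=KM), 50mM KPO4; cpd pin-transferred, 10 min 37C; NADPH regen, 60 min 37C; stopped w/ luciferin detection reagent, 20 min; luminescence. Normalized to 57uM ketoconazole (AC100).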

Cytochrome P450 2C9 (Homo sapiens), sequence (P11712 whole entry, looked up): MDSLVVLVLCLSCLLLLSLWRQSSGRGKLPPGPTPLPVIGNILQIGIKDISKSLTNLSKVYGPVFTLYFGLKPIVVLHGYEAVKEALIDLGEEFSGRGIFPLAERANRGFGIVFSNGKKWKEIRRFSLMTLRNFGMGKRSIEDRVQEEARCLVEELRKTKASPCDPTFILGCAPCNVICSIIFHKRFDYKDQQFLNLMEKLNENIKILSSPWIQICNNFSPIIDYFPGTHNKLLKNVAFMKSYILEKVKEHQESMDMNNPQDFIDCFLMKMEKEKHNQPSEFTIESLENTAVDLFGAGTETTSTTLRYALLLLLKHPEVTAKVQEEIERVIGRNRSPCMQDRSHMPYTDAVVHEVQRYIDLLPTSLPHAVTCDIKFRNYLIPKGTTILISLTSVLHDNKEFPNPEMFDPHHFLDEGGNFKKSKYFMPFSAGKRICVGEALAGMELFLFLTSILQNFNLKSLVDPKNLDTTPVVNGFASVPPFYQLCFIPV
Glucocorticoid receptor (Homo sapiens), sequence (P04150 whole entry, looked up, the tested form may be a part): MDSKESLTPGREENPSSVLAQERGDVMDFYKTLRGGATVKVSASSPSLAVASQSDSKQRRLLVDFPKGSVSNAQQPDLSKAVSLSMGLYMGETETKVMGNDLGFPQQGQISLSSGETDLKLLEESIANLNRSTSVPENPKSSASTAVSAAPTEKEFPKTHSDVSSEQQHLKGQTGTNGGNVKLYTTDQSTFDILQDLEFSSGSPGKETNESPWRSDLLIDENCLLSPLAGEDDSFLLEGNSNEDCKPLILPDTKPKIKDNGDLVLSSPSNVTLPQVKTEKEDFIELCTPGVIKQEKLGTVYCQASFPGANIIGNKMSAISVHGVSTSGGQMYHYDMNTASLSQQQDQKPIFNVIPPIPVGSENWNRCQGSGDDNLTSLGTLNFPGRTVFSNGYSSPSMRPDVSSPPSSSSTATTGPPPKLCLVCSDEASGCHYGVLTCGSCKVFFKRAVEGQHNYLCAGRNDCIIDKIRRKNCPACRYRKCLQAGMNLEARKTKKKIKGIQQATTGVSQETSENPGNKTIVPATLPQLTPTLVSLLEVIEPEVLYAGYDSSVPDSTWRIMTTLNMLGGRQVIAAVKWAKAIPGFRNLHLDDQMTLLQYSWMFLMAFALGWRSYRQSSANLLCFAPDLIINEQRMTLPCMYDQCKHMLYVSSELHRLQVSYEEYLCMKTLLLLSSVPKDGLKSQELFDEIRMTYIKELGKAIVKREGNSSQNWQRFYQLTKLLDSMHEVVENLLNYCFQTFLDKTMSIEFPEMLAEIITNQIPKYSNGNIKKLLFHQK
Cytochrome P450 2D6 (Homo sapiens), sequence (P10635 whole entry, looked up): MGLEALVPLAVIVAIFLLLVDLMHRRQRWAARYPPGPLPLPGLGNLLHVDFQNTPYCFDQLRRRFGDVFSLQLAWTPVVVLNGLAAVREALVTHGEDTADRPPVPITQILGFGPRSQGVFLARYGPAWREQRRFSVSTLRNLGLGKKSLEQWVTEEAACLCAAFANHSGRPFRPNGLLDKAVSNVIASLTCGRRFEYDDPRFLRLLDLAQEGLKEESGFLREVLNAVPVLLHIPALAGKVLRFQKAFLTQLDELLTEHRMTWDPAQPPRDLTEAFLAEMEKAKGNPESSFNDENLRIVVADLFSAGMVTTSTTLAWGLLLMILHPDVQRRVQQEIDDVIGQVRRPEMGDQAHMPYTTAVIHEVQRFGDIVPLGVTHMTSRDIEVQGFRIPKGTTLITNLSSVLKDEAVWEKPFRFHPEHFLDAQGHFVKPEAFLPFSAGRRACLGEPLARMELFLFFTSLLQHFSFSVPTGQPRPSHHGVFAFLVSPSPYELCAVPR
Cytochrome P450 2C19 (Homo sapiens), sequence (P33261 whole entry, looked up): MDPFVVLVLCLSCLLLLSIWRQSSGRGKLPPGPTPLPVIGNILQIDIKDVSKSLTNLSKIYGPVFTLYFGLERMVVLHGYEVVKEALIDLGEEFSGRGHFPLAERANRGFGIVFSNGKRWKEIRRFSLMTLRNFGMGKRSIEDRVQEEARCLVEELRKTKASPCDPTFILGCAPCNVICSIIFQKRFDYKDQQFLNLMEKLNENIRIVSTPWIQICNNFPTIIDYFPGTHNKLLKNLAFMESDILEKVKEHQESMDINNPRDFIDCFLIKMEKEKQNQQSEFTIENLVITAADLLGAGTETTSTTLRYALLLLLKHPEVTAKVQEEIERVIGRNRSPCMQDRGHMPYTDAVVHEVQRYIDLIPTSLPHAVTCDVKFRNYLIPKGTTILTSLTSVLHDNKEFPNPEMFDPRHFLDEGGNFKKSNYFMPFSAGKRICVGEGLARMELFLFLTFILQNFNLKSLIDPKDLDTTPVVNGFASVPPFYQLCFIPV
Cytochrome P450 1A2 (Homo sapiens), sequence (P05177 whole entry, looked up): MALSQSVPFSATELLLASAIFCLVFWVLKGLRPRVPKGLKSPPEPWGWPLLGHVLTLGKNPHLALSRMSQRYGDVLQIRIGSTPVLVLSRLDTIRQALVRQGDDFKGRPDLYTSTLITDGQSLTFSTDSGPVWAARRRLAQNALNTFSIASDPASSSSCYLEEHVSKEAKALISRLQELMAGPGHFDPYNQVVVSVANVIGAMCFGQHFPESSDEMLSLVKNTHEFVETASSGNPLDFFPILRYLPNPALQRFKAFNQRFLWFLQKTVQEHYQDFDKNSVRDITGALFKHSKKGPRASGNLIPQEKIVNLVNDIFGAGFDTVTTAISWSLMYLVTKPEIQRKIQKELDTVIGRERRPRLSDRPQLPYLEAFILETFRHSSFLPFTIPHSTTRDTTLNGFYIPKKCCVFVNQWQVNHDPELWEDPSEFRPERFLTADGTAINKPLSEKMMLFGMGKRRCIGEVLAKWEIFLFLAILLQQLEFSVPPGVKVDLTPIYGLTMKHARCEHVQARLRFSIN
3',5'-cyclic-AMP phosphodiesterase 4B (Homo sapiens), sequence (Q07343 whole entry, looked up): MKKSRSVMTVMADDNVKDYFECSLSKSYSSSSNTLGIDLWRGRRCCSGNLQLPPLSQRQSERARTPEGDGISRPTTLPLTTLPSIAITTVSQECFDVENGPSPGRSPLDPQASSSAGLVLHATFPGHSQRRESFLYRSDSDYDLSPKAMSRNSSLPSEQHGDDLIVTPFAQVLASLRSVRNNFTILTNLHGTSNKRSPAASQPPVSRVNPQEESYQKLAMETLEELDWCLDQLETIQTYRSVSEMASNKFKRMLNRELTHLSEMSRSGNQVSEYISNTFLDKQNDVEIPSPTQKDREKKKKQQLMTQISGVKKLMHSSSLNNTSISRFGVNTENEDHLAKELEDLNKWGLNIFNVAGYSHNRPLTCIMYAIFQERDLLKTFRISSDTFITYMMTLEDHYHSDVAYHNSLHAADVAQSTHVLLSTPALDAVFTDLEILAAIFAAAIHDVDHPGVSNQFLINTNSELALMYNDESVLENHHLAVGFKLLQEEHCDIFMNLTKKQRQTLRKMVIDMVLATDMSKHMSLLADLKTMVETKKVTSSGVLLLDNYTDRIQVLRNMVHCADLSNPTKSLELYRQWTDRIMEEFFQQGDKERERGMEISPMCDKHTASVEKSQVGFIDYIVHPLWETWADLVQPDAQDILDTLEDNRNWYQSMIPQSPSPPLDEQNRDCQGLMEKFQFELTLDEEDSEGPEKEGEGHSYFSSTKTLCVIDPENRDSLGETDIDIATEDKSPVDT
Androgen receptor (Homo sapiens), sequence (P10275 whole entry, looked up): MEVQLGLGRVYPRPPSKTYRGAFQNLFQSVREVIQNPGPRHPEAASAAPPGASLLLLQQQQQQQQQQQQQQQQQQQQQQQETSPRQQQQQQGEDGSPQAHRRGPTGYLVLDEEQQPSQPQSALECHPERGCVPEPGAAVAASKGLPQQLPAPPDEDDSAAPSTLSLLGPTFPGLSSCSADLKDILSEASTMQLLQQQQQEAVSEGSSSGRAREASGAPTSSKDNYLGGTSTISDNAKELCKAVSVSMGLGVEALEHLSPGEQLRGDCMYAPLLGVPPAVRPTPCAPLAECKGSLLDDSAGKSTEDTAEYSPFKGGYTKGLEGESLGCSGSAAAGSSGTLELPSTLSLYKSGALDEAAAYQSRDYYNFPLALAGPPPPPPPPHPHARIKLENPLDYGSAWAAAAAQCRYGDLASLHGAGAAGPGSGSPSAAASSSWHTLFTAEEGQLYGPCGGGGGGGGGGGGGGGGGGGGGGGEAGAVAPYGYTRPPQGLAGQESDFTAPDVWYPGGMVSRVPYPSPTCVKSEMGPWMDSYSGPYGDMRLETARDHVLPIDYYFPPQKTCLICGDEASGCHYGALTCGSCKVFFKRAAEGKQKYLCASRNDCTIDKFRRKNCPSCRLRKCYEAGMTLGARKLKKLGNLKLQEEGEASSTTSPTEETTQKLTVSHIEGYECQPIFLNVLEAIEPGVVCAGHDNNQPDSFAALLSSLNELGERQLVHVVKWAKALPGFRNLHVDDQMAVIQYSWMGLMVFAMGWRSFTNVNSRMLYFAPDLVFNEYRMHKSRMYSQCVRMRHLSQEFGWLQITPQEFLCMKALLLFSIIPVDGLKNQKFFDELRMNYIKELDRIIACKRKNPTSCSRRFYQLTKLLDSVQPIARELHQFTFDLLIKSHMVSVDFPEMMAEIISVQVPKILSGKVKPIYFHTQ
Thyroid hormone receptor beta (Homo sapiens), sequence (P10828 whole entry, looked up): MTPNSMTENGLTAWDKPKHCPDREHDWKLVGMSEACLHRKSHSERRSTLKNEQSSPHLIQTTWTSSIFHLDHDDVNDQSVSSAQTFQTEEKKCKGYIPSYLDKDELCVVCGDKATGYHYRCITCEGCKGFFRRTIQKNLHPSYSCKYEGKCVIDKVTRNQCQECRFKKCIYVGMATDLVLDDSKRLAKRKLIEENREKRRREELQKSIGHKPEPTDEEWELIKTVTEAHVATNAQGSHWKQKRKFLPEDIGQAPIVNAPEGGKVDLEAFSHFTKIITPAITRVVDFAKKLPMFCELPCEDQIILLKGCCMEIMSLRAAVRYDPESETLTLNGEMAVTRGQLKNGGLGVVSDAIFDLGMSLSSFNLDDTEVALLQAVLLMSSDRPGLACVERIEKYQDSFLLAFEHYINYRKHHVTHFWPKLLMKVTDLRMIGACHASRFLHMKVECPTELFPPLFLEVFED

CC1(C)CCC(C)(C)c2cc(C(=O)Nc3ccc(C(=O)O)cc3)ccc21
2.34%: max response [13]
active: Potency [1] 31.6 µM | Potency [15] 61.1 µM
inactive: Potency [2] > 46 µM | Potency [3] > 46 µM | Potency [4] | outcome [5] | activation [6] -12.7% | outcome [7] | Potency [8] | activation [9] -10.3% | Potency [10] | outcome [11] | outcome [12] | activity change % (negative = inhibition) [14] 15.7% | activation [16] 1.76% | activation [17] -0.1% | max response [18] 0.0193% | max response [19] 1.87% | max response [20] -9.44% | outcome [21]

C=C1CC[C@H]2C(C)(C)[C@H](O)CC[C@]2(C)[C@@H]1COc1ccc2ccc(=O)oc2c1
inactive: Potency [2] > 46 µM | Potency [3] > 46 µM | Potency [22] | Potency [24]
active: Potency [1] 31.6 µM | Potency [23] 3.98 µM | Potency [25] 6.31 µM

O=c1cc(-c2ccccc2O)oc2ccc3ccccc3c12
active: Potency [1] 1 µM | Potency [24] 20 µM
inactive: Potency [2] > 46 µM | Potency [3] > 46 µM | outcome [5]

O=c1c(O)c(-c2ccc(O)c(O)c2)oc2c(OC[C@H]3O[C@@H](O)[C@@H](O)[C@H](O)[C@@H]3O)c(O)cc(O)c12
inactive: Potency [1] | Potency [2] > 46 µM | Potency [3] > 46 µM | Potency [4] | Potency [23] | Potency [24]

COc1ccc2c(c1)[C@]1(C)CCC[C@](C)(CO)[C@@H]1CC2
active: Potency [1] 15.8 µM | Potency [23] 7.94 µM | Potency [25] 3.16 µM
inactive: Potency [2] > 46 µM | Potency [3] > 46 µM | Potency [22] | Potency [24]

COc1ccc(OC)c([C@H]2Nc3ccccc3NC3=C2C(=O)CC(C)(C)C3)c1Br
active: Potency [1] 20 µM | Potency [23] 31.6 µM | Potency [25] 3.16 µM
inactive: Potency [2] > 46 µM | Potency [3] > 46 µM | Potency [22] | Potency [4] | Potency [24]

CC(=O)O[C@@H]1CC[C@]2(C)[C@H]3CC[C@]4(C)[C@H](C[C@H]5CCCC[C@@]54C(C)=O)[C@@H]3CC(=O)[C@@]2(O)C1
inactive: Potency [2] > 46 µM | Potency [3] > 46 µM | Potency [22] | Potency [4] | Potency [24]
active: Potency [1] 20 µM

CC[C@@H]1[C@H]2CCCCN3[C@@H]2[C@@H](C[C@H]3[C@@H]2C[C@H](C)C(=O)O2)[C@@H]2[C@H]1OC(=O)[C@H]2C
inactive: Potency [2] > 46 µM | Potency [3] > 46 µM | Potency [22] | Potency [4] | Potency [23] | Potency [25]
active: Potency [1] 25.1 µM
